Data taken from paper PMC7819943, “Rice protein-binding microarrays: a tool to detect cis-acting elements near promoter regions in rice”.
In all, about 68,000 sequences were measured (“fluorescence intensity (a.u.)”: median about 9,100, highest 2% from about 16,000 on). The full list was thinned out, with the highest values kept by preference.

What follows are sequences tested against OsWRKY34 (Oryza sativa, UniProt Q0JBA9 1-250) (assay: protein-binding microarray (RPBM); PBS, 2% BSA, 51.3 ng/ul salmon testes DNA, 50 uM zinc acetate, 200 nM TF, 25 C, 1 h; high values mean tight binding). Settings: protein: recombinant; tags: N-terminal polyhistidine and DsRed monomer fusion (pET32a); label: CyDye5-dUTP incorporated in the synthesized complementary strand; 3' TTTTT single-stranded linker to array surface; dsDNA, one strand shown.
Procedure, shortened: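 Transcription factors were each fused at the N-terminus to a polyhistidine tag plus DsRed and expressed in E. coli BL21-CodonPlus before Ni–NTA purification. Binding to a double-stranded custom Agilent array was carried out with 200 nM protein at 25 °C for 1 h in PBS, 2% BSA, salmon testes DNA and 50 µM zinc acetate. The binding signal is per-feature fluorescence intensity, in arbitrary units, on an Axon 4000B scanner.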

Sequence of OsWRKY34 (Q0JBA9 entry or part of it): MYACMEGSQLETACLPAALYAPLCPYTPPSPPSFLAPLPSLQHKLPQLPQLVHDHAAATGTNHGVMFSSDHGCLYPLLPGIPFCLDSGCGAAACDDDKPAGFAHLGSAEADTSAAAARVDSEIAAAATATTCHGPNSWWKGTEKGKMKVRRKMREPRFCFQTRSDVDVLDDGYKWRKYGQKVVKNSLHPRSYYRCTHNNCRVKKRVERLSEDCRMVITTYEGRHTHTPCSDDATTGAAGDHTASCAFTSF

In order of falling binding signal:
1. TCCGTAAATCCAACATGGCACTATTACCGCCGGCTTAAATCGGAGTCACCTAGTGCAG  56000 fluorescence intensity (a.u.)
2. CTGCACTGTTTGCCTCAGTTGGGTTGGTTTGGTTTGGTTGCGGAGTCACCTAGTGCAG  48200 fluorescence intensity (a.u.)
3. AAATGTTTGACGCCGTTGACTTTTTTAAACATGTTTGACCCGGAGTCACCTAGTGCAG  33600 fluorescence intensity (a.u.)
4. ATGATGCCGTTGACTTTTTGAACAACGTTTGACTATTCGTCGGAGTCACCTAGTGCAG  32600 fluorescence intensity (a.u.)
5. TATTTGACGTCGTTGACTTTTTAAAACATGTTTGACCATTCGGAGTCACCTAGTGCAG  30200 fluorescence intensity (a.u.)
6. ACGCCGTTGACTTTTTAAGCAACATTTGACCATTCGTTTTCGGAGTCACCTAGTGCAG  30000 fluorescence intensity (a.u.)
7. CGTTGGGAGTTGGGAGGGATGGGTGGTGCATCAAGATTGACGGAGTCACCTAGTGCAG  23500 fluorescence intensity (a.u.)
8. TATACGACGCCGTTGACTTTTTAAGATACGTTAGACCATTCGGAGTCACCTAGTGCAG  20300 fluorescence intensity (a.u.)
9. AAGAGGGTGGGTTGTTGGGGAGAGGGGAGGGAGGAGGATTCGGAGTCACCTAGTGCAG  20100 fluorescence intensity (a.u.)
10. AGGTGGTGTTTGGTTGGAGGGGCTAAAGTGGGGCTAAACTCGGAGTCACCTAGTGCAG  20000 fluorescence intensity (a.u.)
11. TCCGTTTCGAAATGCTTGACGCCGTTGACTTTTTTAAACACGGAGTCACCTAGTGCAG  19400 fluorescence intensity (a.u.)
12. TACCTCATTCCCTAAATGTTTGACGCCGTTGACTTTTTTACGGAGTCACCTAGTGCAG  17500 fluorescence intensity (a.u.)
13. TCCTTCCCTAAATGTTTGACGCCGTTGACTTTTTTAAACACGGAGTCACCTAGTGCAG  16600 fluorescence intensity (a.u.)
14. GGTACTCTCTTCGTTTTTAGTATACGACGCCGTTGACTTTCGGAGTCACCTAGTGCAG  16000 fluorescence intensity (a.u.)
15. TTGACACCATTGACTTTTTTAAACATGTTTGACCGTTCGTCGGAGTCACCTAGTGCAG  15100 fluorescence intensity (a.u.)
16. TGTGGGTTGGAGGGAGGAGGGGATTGAAGGGTTGTTAATTCGGAGTCACCTAGTGCAG  14900 fluorescence intensity (a.u.)
17. TGGATGGTACTCCCTCCTCTAAATGTTTGACGCCGTTGACCGGAGTCACCTAGTGCAG  14400 fluorescence intensity (a.u.)
18. TTTGACGCCGTTGACTTTTTTAAACATGCTTGATCATTCACGGAGTCACCTAGTGCAG  13700 fluorescence intensity (a.u.)
19. GCAACTGCACATGTGCTTATTTAGTTTCTGCATTGGTCAACGGAGTCACCTAGTGCAG  12200 fluorescence intensity (a.u.)
20. GACACTGCCACCTCACTCTCCACTCCACTATATATACCCTCGGAGTCACCTAGTGCAG  12100 fluorescence intensity (a.u.)
21. CTTGCTGTTACGCACCACATTGATTTACTTTCTTTTTCTTCGGAGTCACCTAGTGCAG  11600 fluorescence intensity (a.u.)
22. GACAACGGTCAAATATGTGCTAAAAAGTCAACGGTATCAACGGAGTCACCTAGTGCAG  11600 fluorescence intensity (a.u.)
23. ATATACTCCCTCCTTCCCTAAATGTTTGACGCCGTTGACTCGGAGTCACCTAGTGCAG  11400 fluorescence intensity (a.u.)
24. TGCGGATGGGATGGAGAGCGCAGGAGGGGTGGGTTGTTGTCGGAGTCACCTAGTGCAG  10800 fluorescence intensity (a.u.)
25. CTCTCTTCTTTTTATCTTATTCATATGTATTTATAGCTGACGGAGTCACCTAGTGCAG  10500 fluorescence intensity (a.u.)
26. AGGTGGTTGGTGAGGTTTGCTTTGCACGATCGAGTGAGGACGGAGTCACCTAGTGCAG  10500 fluorescence intensity (a.u.)
27. TTGACTTTTTAACCAACGTTTGACTATTCGTCTTATTCAACGGAGTCACCTAGTGCAG  10100 fluorescence intensity (a.u.)
28. AACATAAACACACATCATTTCCTGTCCCTTGCACGCTACGCGGAGTCACCTAGTGCAG  10000 fluorescence intensity (a.u.)
29. CCCACCTCGCCTTTCGATTGCGCGATCACCCACCTTTATACGGAGTCACCTAGTGCAG  10000 fluorescence intensity (a.u.)
30. GGTGTTTGGTTGGAGGGATTAAAGTGGGGCTAAACTTTAGCGGAGTCACCTAGTGCAG  9950 fluorescence intensity (a.u.)
31. CTCTCGACCACTTCCATTCCTTCCCGGGCTCGCCGCGCCGCGGAGTCACCTAGTGCAG  9780 fluorescence intensity (a.u.)
32. TATCCGTTCGCGTCCCCGCCCTCGCTTCGCCGCGGCAATGCGGAGTCACCTAGTGCAG  9720 fluorescence intensity (a.u.)
33. CCATCATCTCTCGATCCATCTCCAGCAAGTTACCTATAAACGGAGTCACCTAGTGCAG  9580 fluorescence intensity (a.u.)
34. ACTCTCCCGTTATTGCCGCCACCGGACCGCTAGCTCCGCACGGAGTCACCTAGTGCAG  9570 fluorescence intensity (a.u.)
35. GCTCCGTGGCACTATTTTTTTTTTACCGCGAATCCTCCAACGGAGTCACCTAGTGCAG  9550 fluorescence intensity (a.u.)
36. GTCATTTATTTTTACCAACGTTTGACTATTCGTCTTATTTCGGAGTCACCTAGTGCAG  9430 fluorescence intensity (a.u.)
37. ACTCCCTCCATTTTTTTAATTGACGACGCCATTGACTTTTCGGAGTCACCTAGTGCAG  9350 fluorescence intensity (a.u.)
38. CCAGCTGTGTGTGTGCACGCGGTTTTCCAATCGATTCTTCCGGAGTCACCTAGTGCAG  9270 fluorescence intensity (a.u.)
39. ACTTTATCTTTGCCGCCGGCCGCCACAACTGCTTCTACGGCGGAGTCACCTAGTGCAG  9180 fluorescence intensity (a.u.)
40. CTCCTCATCCTCATCGTCGCCGCCGCCCACGTCGTCTCGCCGGAGTCACCTAGTGCAG  9110 fluorescence intensity (a.u.)
41. GCATCCGTGTCCTTTGCCGAAGCCGAAGGCCCGCTCTCTCCGGAGTCACCTAGTGCAG  8900 fluorescence intensity (a.u.)
42. TGGTGTTTGGTTGGAGGGACTAAAGTAGGGCTAAACTTTACGGAGTCACCTAGTGCAG  8870 fluorescence intensity (a.u.)
43. AGTTTTAAGGAGGGAGTTGATGGTGGGATTGGTCATGGGACGGAGTCACCTAGTGCAG  8620 fluorescence intensity (a.u.)
44. CAAGGAGGGAGTTGATGGTGGGATTGATCATGGGAGTTATCGGAGTCACCTAGTGCAG  8560 fluorescence intensity (a.u.)
45. CTCACTCCTGGCGCCGGTGACCTCTCTGCCACTCCACCGGCGGAGTCACCTAGTGCAG  8550 fluorescence intensity (a.u.)
46. ATCTCGGTCTCTCACAAGACACACAGCTAATTAGCTCTATCGGAGTCACCTAGTGCAG  8470 fluorescence intensity (a.u.)
47. CACATGTTATTACCACCTCATTTTGCGTAAAACACTTAATCGGAGTCACCTAGTGCAG  8460 fluorescence intensity (a.u.)
48. GCAGTTTCAGTGTGTGTTTGGTTGCAAGTTGTTGCATCTGCGGAGTCACCTAGTGCAG  8410 fluorescence intensity (a.u.)
49. CTTTTGCAACTCAAGCTACTATATCTATGATGGCATCTGACGGAGTCACCTAGTGCAG  8400 fluorescence intensity (a.u.)
50. TCATCTGCTCCAAATTAAGCATTGCATCATCTACTCTGCCCGGAGTCACCTAGTGCAG  8390 fluorescence intensity (a.u.)
51. CTCGTCACTCGTCTCGTCTCGCACAGTCGCAGCTGCTGCGCGGAGTCACCTAGTGCAG  8390 fluorescence intensity (a.u.)
52. ACTCACTGTTGCCTGTTGGTTTGTTGTCAGTAGCGCTAGGCGGAGTCACCTAGTGCAG  8370 fluorescence intensity (a.u.)
53. CTACCGCATCCCCTCCCTCTCTCGGCGAGCCGAATCCATGCGGAGTCACCTAGTGCAG  8270 fluorescence intensity (a.u.)
54. TTAACTTTTACTCTAATTTATTCTCCTGTACCTTTTTATACGGAGTCACCTAGTGCAG  8250 fluorescence intensity (a.u.)
55. CTCATGTTTGACCATTCGTCTTATTTAAAAACTTTTGTGACGGAGTCACCTAGTGCAG  8180 fluorescence intensity (a.u.)
56. TACCGCCTGAAATCCAACATTATTATGCACTGTAATTTACCGGAGTCACCTAGTGCAG  8170 fluorescence intensity (a.u.)
57. AAGCAGCAAAAGTCACACATACACTCTCTCTGCTACTACTCGGAGTCACCTAGTGCAG  8160 fluorescence intensity (a.u.)
58. TCTCGCTCCTCATGCTCCTCTCCCGGCGGCGACGCTATGCCGGAGTCACCTAGTGCAG  8080 fluorescence intensity (a.u.)
